The target in assay [1] is T1, Inhibitor of nuclear factor kappa-B kinase subunit epsilon (Homo sapiens) (UniProt Q14164).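 Also: reported values are averaged percent inhibition figures against human IKKε.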
T1 sequence (whole entry): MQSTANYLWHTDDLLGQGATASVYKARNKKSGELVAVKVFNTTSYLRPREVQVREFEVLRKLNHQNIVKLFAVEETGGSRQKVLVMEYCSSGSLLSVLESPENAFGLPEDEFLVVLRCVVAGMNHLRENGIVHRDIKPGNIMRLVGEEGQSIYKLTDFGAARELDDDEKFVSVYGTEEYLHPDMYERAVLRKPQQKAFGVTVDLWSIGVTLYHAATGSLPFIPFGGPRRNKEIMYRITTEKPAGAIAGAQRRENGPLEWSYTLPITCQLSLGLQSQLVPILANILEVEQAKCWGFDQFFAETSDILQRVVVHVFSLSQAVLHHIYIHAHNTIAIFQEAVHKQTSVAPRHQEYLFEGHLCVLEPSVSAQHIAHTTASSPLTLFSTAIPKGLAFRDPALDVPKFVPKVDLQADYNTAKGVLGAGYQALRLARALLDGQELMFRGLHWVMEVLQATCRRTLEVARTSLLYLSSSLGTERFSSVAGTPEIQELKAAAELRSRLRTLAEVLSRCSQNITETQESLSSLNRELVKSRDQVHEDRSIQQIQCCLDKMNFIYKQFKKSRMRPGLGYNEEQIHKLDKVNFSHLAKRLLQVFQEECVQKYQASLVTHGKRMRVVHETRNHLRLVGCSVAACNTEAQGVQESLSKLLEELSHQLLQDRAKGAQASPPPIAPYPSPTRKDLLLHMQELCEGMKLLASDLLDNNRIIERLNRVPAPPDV
Particulars: at 1 µM.

In assay [2] the target is T2, Serine/threonine-protein kinase Nek1 (Homo sapiens) (UniProt Q96PY6).
T2 sequence (whole entry): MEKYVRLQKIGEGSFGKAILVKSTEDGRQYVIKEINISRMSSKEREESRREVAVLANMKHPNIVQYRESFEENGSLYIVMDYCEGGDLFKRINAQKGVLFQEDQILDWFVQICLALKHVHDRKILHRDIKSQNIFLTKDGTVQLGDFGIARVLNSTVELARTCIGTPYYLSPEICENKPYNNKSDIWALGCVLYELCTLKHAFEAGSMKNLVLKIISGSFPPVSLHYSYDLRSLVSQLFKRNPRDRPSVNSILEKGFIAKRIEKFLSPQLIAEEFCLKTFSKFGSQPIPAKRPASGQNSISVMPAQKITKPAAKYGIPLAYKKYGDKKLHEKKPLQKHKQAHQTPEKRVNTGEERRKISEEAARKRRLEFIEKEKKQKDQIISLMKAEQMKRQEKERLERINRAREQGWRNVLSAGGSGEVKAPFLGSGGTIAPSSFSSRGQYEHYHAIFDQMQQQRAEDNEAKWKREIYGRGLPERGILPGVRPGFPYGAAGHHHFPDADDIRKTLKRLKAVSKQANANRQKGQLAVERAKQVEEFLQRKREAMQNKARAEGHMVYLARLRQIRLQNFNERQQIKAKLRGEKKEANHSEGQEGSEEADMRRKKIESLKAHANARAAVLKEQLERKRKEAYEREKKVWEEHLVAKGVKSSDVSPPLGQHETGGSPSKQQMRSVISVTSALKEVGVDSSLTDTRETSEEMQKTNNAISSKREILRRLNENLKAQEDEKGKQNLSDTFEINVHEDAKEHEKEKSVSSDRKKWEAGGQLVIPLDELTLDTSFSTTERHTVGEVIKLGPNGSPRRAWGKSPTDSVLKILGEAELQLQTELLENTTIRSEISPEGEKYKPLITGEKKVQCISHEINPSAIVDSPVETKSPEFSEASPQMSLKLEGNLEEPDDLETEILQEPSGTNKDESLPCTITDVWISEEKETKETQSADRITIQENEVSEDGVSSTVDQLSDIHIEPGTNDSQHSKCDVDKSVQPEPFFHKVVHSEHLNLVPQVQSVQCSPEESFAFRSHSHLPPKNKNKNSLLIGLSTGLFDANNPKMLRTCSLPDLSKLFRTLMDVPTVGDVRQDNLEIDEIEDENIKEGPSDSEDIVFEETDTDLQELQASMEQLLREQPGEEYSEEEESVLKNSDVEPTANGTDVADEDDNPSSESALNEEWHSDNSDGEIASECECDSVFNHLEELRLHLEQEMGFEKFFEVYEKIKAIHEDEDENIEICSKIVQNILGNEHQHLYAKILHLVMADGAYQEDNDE
Particulars: at 0.1 µM.

Assay [3] has as its target T2, Serine/threonine-protein kinase Nek1 (Homo sapiens). Particulars: at 1 µM.
Assay [4] deals with T3, Serine/threonine-protein kinase Nek2 (Homo sapiens) (UniProt P51955).
T3 sequence (whole entry): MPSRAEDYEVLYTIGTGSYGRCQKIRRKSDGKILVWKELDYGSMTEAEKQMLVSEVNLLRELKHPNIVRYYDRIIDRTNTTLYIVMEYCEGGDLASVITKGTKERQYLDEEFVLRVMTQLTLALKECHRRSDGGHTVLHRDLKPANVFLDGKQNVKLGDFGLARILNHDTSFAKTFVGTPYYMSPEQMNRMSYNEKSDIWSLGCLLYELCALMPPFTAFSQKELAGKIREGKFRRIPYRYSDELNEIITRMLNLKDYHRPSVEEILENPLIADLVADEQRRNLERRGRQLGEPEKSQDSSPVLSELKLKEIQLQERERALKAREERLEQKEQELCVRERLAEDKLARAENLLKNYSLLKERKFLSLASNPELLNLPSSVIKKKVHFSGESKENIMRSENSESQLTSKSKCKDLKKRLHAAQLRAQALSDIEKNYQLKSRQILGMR
Conditions: at 0.1 µM.

Assay [5] deals with T3, Serine/threonine-protein kinase Nek2 (Homo sapiens). Particulars: at 1 µM.
The target of assay [6] is Serine/threonine-protein kinase Nek6 (Homo sapiens) (UniProt Q9HC98). Conditions: at 0.1 µM.
Serine/threonine-protein kinase Nek6 (Homo sapiens), sequence (Q9HC98 whole entry): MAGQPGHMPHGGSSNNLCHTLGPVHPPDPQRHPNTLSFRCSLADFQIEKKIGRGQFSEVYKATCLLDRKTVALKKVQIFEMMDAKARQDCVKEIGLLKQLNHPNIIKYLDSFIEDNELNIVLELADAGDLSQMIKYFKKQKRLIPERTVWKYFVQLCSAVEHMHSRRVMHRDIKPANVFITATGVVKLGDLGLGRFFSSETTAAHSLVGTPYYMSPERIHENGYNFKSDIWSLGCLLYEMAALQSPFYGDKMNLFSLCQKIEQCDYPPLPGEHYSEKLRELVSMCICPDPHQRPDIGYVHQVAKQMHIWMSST
Assay [7] shares this target. Conditions: at 1 µM.
For assay [8], the target named is Serine/threonine-protein kinase Nek7 (Homo sapiens) (UniProt Q8TDX7). Conditions: at 0.1 µM.
Serine/threonine-protein kinase Nek7 (Homo sapiens), sequence (Q8TDX7 whole entry, looked up): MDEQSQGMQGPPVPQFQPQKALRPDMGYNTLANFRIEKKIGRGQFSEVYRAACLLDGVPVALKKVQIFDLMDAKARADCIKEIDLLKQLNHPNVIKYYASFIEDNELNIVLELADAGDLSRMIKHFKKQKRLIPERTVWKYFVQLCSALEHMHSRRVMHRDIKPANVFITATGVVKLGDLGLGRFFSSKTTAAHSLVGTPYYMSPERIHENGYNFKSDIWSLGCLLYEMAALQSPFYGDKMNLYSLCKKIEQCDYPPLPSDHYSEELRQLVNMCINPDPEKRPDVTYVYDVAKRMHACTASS
Assay [9] has the same target. Conditions: at 1 µM.
Assay [10] has as its target T4, Serine/threonine-protein kinase Nek9 (Homo sapiens) (UniProt Q8TD19).
T4 sequence (whole entry): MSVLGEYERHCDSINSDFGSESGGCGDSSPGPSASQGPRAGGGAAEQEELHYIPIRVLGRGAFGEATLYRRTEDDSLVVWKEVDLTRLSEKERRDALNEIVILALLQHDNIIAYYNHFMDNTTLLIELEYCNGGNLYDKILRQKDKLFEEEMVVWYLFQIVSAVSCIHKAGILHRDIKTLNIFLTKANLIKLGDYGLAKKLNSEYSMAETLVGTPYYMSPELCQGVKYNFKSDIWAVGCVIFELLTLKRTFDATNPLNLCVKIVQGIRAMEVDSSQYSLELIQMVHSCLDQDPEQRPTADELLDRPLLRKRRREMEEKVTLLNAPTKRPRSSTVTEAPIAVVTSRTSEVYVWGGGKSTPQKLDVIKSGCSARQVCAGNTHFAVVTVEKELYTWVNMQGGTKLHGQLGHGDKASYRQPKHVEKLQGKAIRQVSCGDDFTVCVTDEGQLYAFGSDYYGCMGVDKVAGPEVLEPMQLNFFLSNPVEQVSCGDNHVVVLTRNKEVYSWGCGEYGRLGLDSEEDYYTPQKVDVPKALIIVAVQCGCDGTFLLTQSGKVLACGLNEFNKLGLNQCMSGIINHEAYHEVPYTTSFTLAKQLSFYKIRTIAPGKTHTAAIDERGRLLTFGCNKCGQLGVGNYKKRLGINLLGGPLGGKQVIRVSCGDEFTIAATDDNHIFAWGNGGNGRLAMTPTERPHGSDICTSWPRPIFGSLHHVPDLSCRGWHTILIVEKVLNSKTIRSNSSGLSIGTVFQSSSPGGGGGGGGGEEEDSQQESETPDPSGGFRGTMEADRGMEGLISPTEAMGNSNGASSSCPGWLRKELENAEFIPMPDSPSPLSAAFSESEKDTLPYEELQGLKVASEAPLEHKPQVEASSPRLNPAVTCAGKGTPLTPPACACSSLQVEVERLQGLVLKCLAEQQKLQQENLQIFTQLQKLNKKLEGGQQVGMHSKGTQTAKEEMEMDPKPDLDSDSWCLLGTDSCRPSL
Particulars: at 0.1 µM.

In assay [11] the target is T4, Serine/threonine-protein kinase Nek9 (Homo sapiens). Particulars: at 1 µM.
For assay [12], the target named is Serine/threonine-protein kinase PLK1 (Homo sapiens) (UniProt P53350). Conditions: at 0.1 µM.
Serine/threonine-protein kinase PLK1 (Homo sapiens), sequence (P53350 whole entry): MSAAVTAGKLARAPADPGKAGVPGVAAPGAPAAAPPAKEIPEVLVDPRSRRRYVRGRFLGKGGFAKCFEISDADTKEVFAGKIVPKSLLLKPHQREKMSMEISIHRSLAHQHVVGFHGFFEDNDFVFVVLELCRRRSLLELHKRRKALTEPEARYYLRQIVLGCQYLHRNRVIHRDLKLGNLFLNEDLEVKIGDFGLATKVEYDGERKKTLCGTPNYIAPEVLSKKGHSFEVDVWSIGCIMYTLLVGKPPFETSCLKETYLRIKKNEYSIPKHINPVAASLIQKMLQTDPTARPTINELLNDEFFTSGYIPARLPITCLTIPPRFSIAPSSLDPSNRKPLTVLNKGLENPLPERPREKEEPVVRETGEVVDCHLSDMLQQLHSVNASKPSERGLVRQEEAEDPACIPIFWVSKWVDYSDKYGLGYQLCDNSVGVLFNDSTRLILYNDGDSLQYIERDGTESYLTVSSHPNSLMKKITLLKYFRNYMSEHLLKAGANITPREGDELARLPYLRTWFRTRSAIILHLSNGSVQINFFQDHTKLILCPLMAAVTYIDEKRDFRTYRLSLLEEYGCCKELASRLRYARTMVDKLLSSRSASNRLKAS
The target is the same in assay [13]. Particulars: at 1 µM.
Assay [14] has as its target T5, Dual specificity protein kinase TTK (Homo sapiens) (UniProt P33981).
T5 sequence (whole entry): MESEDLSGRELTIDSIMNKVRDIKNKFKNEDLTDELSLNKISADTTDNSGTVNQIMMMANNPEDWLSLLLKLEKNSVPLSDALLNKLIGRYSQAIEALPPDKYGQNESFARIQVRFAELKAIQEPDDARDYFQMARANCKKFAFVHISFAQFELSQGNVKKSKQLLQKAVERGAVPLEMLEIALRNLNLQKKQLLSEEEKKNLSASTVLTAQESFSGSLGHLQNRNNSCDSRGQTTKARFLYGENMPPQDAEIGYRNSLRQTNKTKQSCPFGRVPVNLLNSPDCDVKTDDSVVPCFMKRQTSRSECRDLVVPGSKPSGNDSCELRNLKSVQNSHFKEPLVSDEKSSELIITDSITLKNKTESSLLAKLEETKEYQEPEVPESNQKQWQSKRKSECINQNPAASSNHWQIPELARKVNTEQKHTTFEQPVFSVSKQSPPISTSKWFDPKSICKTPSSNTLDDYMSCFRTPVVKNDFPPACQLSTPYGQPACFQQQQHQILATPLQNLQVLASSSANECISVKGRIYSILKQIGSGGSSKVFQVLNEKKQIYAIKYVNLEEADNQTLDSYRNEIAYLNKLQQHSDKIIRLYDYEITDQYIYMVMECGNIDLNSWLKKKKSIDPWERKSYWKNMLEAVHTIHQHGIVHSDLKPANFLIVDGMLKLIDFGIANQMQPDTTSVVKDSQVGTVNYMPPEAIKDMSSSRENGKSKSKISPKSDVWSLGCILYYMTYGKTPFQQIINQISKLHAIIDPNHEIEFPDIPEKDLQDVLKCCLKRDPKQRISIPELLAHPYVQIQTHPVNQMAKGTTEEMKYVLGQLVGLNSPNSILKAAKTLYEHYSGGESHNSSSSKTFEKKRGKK
Particulars: at 0.1 µM.

Assay [15] deals with T6, Receptor-type tyrosine-protein kinase FLT3 (Homo sapiens), P36888 [D835Y].
T6 sequence (whole entry): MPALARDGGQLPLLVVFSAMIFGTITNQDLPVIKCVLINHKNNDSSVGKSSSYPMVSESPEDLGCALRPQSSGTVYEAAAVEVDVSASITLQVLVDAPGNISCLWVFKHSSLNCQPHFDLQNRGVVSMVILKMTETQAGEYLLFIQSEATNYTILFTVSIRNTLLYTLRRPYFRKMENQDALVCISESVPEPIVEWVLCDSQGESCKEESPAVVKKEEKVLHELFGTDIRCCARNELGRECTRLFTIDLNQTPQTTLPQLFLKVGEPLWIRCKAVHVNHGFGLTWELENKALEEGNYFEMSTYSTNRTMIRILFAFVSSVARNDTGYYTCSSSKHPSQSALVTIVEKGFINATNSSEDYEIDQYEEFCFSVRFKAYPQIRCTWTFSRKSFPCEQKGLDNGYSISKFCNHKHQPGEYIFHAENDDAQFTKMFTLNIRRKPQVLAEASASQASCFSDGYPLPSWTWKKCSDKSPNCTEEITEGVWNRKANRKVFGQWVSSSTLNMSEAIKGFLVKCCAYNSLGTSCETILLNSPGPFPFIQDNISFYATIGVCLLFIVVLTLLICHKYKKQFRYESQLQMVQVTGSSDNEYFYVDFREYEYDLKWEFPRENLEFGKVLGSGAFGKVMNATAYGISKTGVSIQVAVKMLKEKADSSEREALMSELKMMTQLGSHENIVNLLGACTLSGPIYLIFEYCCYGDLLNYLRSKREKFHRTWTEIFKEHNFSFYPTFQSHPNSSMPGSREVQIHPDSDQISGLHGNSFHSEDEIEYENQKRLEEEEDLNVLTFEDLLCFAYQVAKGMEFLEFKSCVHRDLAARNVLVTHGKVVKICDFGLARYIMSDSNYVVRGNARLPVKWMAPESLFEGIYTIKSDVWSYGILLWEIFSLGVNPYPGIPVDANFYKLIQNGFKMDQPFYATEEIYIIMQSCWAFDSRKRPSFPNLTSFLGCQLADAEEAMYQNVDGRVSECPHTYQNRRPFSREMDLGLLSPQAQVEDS
Conditions: at 1 µM.

Assay [16] addresses Vascular endothelial growth factor receptor 3 (Homo sapiens) (UniProt P35916). Conditions: at 0.1 µM.
Assay [17] has the same target. Particulars: at 1 µM.
The target of assay [18] is Macrophage colony-stimulating factor 1 receptor (Homo sapiens) (UniProt P07333). Particulars: at 0.1 µM.
Macrophage colony-stimulating factor 1 receptor (Homo sapiens), sequence (P07333 whole entry): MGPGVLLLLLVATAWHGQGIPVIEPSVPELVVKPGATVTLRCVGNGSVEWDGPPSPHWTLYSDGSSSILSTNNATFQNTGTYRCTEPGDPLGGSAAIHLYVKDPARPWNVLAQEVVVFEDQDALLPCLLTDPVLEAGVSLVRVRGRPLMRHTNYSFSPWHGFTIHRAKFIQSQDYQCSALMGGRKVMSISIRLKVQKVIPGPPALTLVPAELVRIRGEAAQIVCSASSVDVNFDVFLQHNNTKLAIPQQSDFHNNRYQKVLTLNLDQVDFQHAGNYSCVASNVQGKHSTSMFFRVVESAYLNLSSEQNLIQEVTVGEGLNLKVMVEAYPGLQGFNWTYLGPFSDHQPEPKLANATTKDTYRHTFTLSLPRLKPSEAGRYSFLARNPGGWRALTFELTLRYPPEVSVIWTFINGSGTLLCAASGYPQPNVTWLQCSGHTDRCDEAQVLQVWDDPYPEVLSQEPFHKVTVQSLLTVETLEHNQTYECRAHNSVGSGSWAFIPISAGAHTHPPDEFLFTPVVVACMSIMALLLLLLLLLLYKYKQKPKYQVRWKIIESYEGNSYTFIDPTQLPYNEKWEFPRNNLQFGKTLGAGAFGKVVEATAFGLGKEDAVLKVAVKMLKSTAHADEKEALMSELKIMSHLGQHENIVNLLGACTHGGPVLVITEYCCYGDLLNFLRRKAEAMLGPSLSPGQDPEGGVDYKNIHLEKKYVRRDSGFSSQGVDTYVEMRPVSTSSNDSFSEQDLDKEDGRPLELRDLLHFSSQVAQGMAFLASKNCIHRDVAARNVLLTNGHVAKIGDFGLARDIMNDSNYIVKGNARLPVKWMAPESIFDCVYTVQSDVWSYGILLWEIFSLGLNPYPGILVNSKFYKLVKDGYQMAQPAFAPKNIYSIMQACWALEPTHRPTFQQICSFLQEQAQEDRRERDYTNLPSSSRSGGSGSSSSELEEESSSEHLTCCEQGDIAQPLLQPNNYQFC
The target is the same in assay [19]. Particulars: at 1 µM.
In assay [20] the target is Tyrosine-protein kinase Fyn (Homo sapiens) (UniProt P06241). Conditions: at 0.1 µM.
Tyrosine-protein kinase Fyn (Homo sapiens), sequence (P06241 2-537 limits assumed): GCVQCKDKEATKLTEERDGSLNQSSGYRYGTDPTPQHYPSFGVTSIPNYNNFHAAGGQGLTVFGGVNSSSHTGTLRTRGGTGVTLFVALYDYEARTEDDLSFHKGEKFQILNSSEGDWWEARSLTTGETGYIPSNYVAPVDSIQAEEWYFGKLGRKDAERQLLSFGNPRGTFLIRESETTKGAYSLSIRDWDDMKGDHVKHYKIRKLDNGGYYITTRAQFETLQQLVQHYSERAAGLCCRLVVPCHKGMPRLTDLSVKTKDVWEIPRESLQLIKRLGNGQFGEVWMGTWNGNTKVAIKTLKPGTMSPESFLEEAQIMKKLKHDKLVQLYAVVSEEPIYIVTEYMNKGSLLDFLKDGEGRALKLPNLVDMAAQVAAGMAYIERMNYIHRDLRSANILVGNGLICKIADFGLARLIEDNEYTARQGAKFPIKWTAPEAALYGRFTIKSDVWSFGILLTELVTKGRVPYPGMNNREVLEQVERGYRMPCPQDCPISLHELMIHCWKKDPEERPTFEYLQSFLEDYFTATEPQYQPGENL

What is called inhibition is the share of the control response that was lost under treatment.

Vascular endothelial growth factor receptor 3 (Homo sapiens), sequence (P35916 whole entry): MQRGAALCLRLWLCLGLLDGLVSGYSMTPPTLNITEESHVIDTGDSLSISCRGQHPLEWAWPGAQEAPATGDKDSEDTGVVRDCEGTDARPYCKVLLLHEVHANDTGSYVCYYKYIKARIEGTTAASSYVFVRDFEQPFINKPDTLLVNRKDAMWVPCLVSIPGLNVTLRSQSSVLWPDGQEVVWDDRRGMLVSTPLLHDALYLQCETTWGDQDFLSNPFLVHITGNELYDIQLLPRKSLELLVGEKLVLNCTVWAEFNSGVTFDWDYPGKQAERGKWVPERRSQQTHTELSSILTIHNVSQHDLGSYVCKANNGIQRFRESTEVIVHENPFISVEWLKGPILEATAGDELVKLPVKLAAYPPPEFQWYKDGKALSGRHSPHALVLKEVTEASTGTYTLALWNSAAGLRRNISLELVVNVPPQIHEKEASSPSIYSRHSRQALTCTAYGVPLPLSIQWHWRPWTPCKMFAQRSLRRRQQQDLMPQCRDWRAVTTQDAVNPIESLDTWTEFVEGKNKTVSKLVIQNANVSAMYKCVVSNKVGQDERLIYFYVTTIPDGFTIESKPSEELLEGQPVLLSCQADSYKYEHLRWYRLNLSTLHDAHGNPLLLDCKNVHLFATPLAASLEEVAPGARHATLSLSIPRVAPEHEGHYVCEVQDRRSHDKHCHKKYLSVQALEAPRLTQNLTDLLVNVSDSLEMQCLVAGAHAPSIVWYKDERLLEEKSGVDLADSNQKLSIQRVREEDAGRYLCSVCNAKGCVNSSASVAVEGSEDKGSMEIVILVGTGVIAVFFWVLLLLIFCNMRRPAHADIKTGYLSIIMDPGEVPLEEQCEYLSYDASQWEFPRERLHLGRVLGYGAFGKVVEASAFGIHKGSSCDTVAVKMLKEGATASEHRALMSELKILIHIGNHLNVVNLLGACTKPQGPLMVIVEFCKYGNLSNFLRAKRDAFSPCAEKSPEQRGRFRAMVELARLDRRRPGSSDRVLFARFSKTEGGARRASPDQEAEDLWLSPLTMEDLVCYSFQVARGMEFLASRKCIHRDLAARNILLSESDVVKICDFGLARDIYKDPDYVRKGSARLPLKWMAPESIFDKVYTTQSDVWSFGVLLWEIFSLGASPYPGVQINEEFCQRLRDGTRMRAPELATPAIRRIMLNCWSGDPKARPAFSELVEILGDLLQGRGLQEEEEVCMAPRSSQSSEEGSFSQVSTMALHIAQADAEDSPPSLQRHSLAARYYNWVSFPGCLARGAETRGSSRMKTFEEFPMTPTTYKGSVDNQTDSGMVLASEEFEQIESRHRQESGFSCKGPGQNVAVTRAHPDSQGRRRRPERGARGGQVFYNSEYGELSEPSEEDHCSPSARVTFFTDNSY

As to `NCc1ccc(-n2c(-c3nonc3N)nc3cnccc32)cc1`, the inhibition in assay [1] turned out to be 11.4%; in assay [2] it was 3.18%; in assay [3] it was 3.48%; in [4] it was 6.17%; in assay [5], 7.8%; in [6], 3.51%. Further, the inhibition turned out to be 3.42% in assay [7]; 7.27% in assay [8]; 7.6% in assay [9]; 2.32% in [10]; 6.1% in assay [11]; 3.75% in [12]. Moreover, the inhibition in [13] worked out at 3.27%; in [14], 19.4%; in assay [15], 6.04%; in assay [16] it was 6.13%; in assay [17], 7.01%; in assay [18], 12.5%. The inhibition came to 49.6% in assay [19] and 1.24% in assay [20].
